4MU fluor: compounds fluorescent in 4-MU spectral region; compound autofluorescence, 340/450 nm, 4-MU equivalents; active compounds read high; max dye-equivalent concentration, M; 59,000 tested, 11% active; AID 589; in the data active = max dye-equivalent concentration above about 10 nM; inconclusive = mostly about 1.1 nM to 9.6 nM
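Intrinsic fluorescence at 340/450 nm (ex/em) was read after 15 min at room temperature in pH 8.0, 100 mM Tris. Each compound concentration expressed as 4-MU-equivalent concentration from a six-point 4-MU standard series on each plate.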
A350 fluor: compound fluoresces in the Alexa 350 spectral region. AID 590. Compound autofluorescence, 340/450 nm, Alexa 350 dye-equivalents; active compounds read high. max dye-equivalent concentration, M. 59,000 tested, 11% active; in the data active = max dye-equivalent concentration above about 10 nM; inconclusive = mostly about 1.1 nM to 9.6 nM
CRE Fsk mod: modulators of forskolin-stimulated CRE signaling in CHO cells. CHO CRE-bla reporter (cAMP response element driving beta-lactamase), forskolin EC10, beta-lactamase ratio. Potency, µM (titrated, usually from 38.2 µM), most hits filed as activators. 71,000 tested, 2.5% active; active = well fitted activation curve with a large enough effect in the signal ratio, with a control signal flat, not every such curve was filed as active; inconclusive = small, poorly fitted or top-dose-only effect, or effect the other way, or a change in a side signal; the % refers to the signal ratio
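AC50 values, positive or negative, reflect shifts in EC10 NKH 477-induced CRE-bla reporter activity in CHO cells. Incubation lasted 3 h at 37 °C before CCF4 substrate (2 h, room temperature) and ratiometric 460/530 nm reading.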
AID923: qHTS Assay for Allosteric/Competitive Inhibitors of Caspase-1: Spectroscopic Profiling in AFC Spectral Region | Potency, µM (doses to about 57.5 µM), hits mostly activators | compound fluorescence, AFC spectral region (405/520 nm) | AID 923, 2007 | 75,000 tested, 1.1% active
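Baseline compound fluorescence (AFC region, 405 nm ex/520 nm em) taken from the intercept of kinetic reads with 50 nM caspase-1 and 5 uM Ac-WEHD-AFC; normalized to an on-plate AFC standard curve; compounds titrated up to 57 uM.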
HSD17B inh: HSD17B dehydrogenase inhibition. Q99714. recombinant HSD17B10, NADH fluorescence kinetic. Potency, µM (highest dose often 57.1 µM), usual class: inhibitors. 75,000 tested, 7.6% active. AID 893;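 also: the protocol describes HADH2 (HSD17B10) and not the HSD17B4 of the title; nearly all actives have a fitted effect of over 70% in size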
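Activity followed as NADH fluorescence increase (ex 360, em 450 nm) every 30 seconds for 4 min, using final 90 uM beta-hydroxybutyryl CoA and 1 mM NAD+. Recombinant His-tagged enzyme, 20 nM, pH 9.0 Tris buffer, 15 min compound preincubation.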
HADH2 inh: HADH2 (human) dehydrogenase inhibition; Q99714; recombinant HADH2, NADH fluorescence, beta-hydroxybutyryl-CoA; Potency, µM (highest dose often 57.1 µM), most hits filed as inhibitors; 73,000 tested, 3.4% active; AID 886; also: nearly all actives have a fitted effect of over 60% in size
Target sequence (Q99714 whole entry, looked up, one chain of several): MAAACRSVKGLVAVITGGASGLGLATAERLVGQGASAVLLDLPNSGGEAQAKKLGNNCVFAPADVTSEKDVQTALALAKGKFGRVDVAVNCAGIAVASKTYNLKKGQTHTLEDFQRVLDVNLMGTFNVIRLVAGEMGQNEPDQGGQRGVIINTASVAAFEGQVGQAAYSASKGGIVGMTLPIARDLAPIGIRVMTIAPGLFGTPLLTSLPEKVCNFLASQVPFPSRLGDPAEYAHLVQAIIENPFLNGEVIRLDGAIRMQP
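His-tagged recombinant enzyme from E. coli, 20 nM, preincubated 15 min RT with compound; reaction started with 1 mM NAD+ and 90 uM beta-hydroxybutyryl-CoA in 100 mM Tris-HCl pH 9.0. NADH fluorescence (ex 360/em 450) read over 4 min; last-minus-first difference.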
Each line names hits and unclear results; the compound was inactive in the other large screens; ! = a repeat was not active. Compounds with a hit are over-represented: about 14% of the library has one in this group of screens. Unless noted, calls follow the shape of the dose curve; as a rule, active = well fitted curve in the direction sought with a large enough effect; inconclusive = small, poorly fitted or top-dose-only effect, or another doubt; inactive = no such curve, though single readings can be large; an effect the other way counts as inactive or inconclusive.

Clc1ccccc1-c1nc(Nc2ccncc2)c2ccccc2n1	A350 fluor inconclusive, CRE Fsk mod inconclusive
CCn1c2ccccc2c2nnc(SCC(=O)Nc3ncccn3)nc21	CRE Fsk mod 10µM
O=C(Nc1nccs1)c1cc(N2CCOCC2)nc2ccccc12	4MU fluor 1e-08M, A350 fluor 1.5e-08M, CRE Fsk mod inconclusive
COc1ccc2[nH]c(=O)c(CN(CC3CCCO3)C(=O)Nc3ccccc3OC)cc2c1 (stereo not given)	4MU fluor 7.62e-08M, A350 fluor 7.09e-08M, CRE Fsk mod inconclusive, HSD17B inh inconclusive
CCn1c2ccccc2c2nnc(SCC(=O)NC(CC(C)C)C(=O)OC)nc21 (stereo not given)	CRE Fsk mod 7.9µM
CCOc1ccc2[nH]c(=O)c(CN(CCN3CCOCC3)Cc3nnnn3C(C)(C)CC)cc2c1	4MU fluor 2.1e-07M, A350 fluor 1.5e-07M
C[n+]1ccccc1/C=N\O	none
COc1ccc2oc(-c3ccccc3)c(OC)c(=O)c2c1	4MU fluor 1.8e-08M, A350 fluor 1.9e-08M, HSD17B inh 20µM, HADH2 inh inconclusive
O=C(CCCOc1ccccc1)N1CCc2ccccc2C1	4MU fluor 1.4e-07M, A350 fluor 1.4e-07M, HSD17B inh inconclusive
O=C(Cn1nnc2ccccc21)NCc1ccccc1	4MU fluor 5.9e-08M, A350 fluor 6.6e-08M, HSD17B inh 25µM
CCOC(=O)CNC(=O)c1nn(-c2ccc(OCC)cc2)c(=O)c2ccccc12	4MU fluor 1.33e-08M, A350 fluor 1.19e-08M, CRE Fsk mod inconclusive
CS(=O)(=O)N(CCc1ccccc1)CC(=O)N1CCc2ccccc2C1	4MU fluor 1.9e-07M, A350 fluor 2e-07M, HSD17B inh 20µM, HADH2 inh 7.9µM
NC(=O)c1oc2ccc(Cl)cc2c1N	4MU fluor 6.3e-08M, A350 fluor 6.2e-08M, CRE Fsk mod inconclusive, HSD17B inh 32µM, HADH2 inh 32µM
O=C(Nc1ccccc1)c1cc(N2CCOCC2)nc2ccccc12	4MU fluor 8.6e-08M, A350 fluor 1.2e-07M (no result: CRE Fsk mod, AID923, HSD17B inh, HADH2 inh)
COc1cc2c(cc1OC)C(C(=O)Nc1ccc3c(c1)OCCO3)C1c3ccccc3CCN1C2=O (stereo not given)	none
COc1cccc([C@@H]2Oc3ccc(OC)cc3/C(=N/O[C@@H](C)CN3CCCCc4nc(C)c(C)cc43)[C@@H]2O)c1	none (no result: 4MU fluor, A350 fluor, CRE Fsk mod)
COc1ccc2[nH]c(=O)c(CN(CCN3CCCC3)C(=O)Nc3ccccc3Cl)cc2c1	4MU fluor 2.5e-07M, A350 fluor 2.48e-07M, HSD17B inh 25.1µM
CC1(C)CC(n2c(NCCO)nc3c(c2=O)C2(CCCC2)Cc2ccccc2-3)CCO1 (stereo not given)	CRE Fsk mod inconclusive, HSD17B inh inconclusive (no result: 4MU fluor, A350 fluor)
CCn1c(=O)c(C(=O)Nc2cccnc2)c(O)c2ccccc21	4MU fluor inconclusive, A350 fluor inconclusive
Cc1ccc(Cl)cc1N	none (no result: 4MU fluor, A350 fluor)
N=C1C(c2nc3ccccc3c(=O)[nH]2)=C(O)CN1CCc1ccccc1	CRE Fsk mod inconclusive, HSD17B inh 32µM (no result: 4MU fluor, A350 fluor)
Cc1cnc(CNc2ccnc(-c3ccc(C(=O)N(C)C)cc3)n2)cn1	none
CNC(CC(=O)O)C(=O)O (stereo not given)	none (no result: 4MU fluor, A350 fluor, CRE Fsk mod, HADH2 inh)
CC(=O)OC1CC[C@]2(C)C(CC(OC(C)=O)[C@@]3(C)C4=CC(=O)OC(c5ccoc5)[C@]4(C)CCC23)C1(C)C (stereo not given in full)	none (no result: 4MU fluor, A350 fluor, CRE Fsk mod, HADH2 inh)
N#Cc1nc(-c2ccco2)oc1N1CCN(Cc2ccccc2)CC1	HSD17B inh inconclusive
ClCCl	none (no result: 4MU fluor, A350 fluor)
CS(=O)(=O)Nc1cccc(-c2ccc3ncnc(Nc4ccc(F)cc4)c3c2)c1	CRE Fsk mod inconclusive
Cc1cccc(CNc2nc(-c3ccc(C(=O)N(C)C)cc3)nc3ccccc23)c1	CRE Fsk mod 0.79µM, HSD17B inh inconclusive
COc1ccc(-n2nc3cc(C)c(NC(=O)C(C)C)cc3n2)cc1	4MU fluor 9.5e-08M, A350 fluor 9e-08M, HSD17B inh 4µM
CS(=O)(=O)N(CCc1ccccc1)CC(=O)N1CCCCC1	none
COc1cc2c(cc1OC)-c1cc(Nc3ccc4c(c3)OCCO4)nc(=O)n1CC2	4MU fluor 2.64e-08M, A350 fluor 3.49e-08M, CRE Fsk mod 2.51µM, HSD17B inh inconclusive, HADH2 inh inconclusive
Cn1c2ccccc2c2cc(C(=O)OCC(=O)N3CC(=O)Nc4ccccc43)sc21	4MU fluor 3.3e-08M, A350 fluor 3.2e-08M, HSD17B inh 25µM
N#Cc1ccc(COc2ccc(CCO)cc2-n2nc3ccccc3n2)cc1	A350 fluor inconclusive, CRE Fsk mod inconclusive, HSD17B inh 32µM
CC[C@@]12CCCN3CCc4c(n(c5ccccc45)C(=O)C1)[C@H]32	4MU fluor 8.3e-08M!, A350 fluor 6.9e-08M!, CRE Fsk mod inconclusive
CCOc1ccc2[nH]c(=O)c(CN(Cc3cccs3)Cc3nnnn3C(C)(C)C)cc2c1	4MU fluor 5.9e-08M, A350 fluor 7e-08M, HSD17B inh inconclusive
c1ccc2sc(-c3ccc4c(c3)OCO4)nc2c1	HSD17B inh 25µM, HADH2 inh inconclusive (no result: 4MU fluor, A350 fluor)
COC(=O)c1ccc2c(c1)SC1=C(CCCC1=O)N2	HSD17B inh inconclusive
Cc1ccc2oc(-c3ccccc3)c(O)c(=O)c2c1	none
O=C(c1ccccc1)[C@H](Nc1ccc2ccccc2c1)c1ccccc1	4MU fluor 3.9e-08M, A350 fluor 4.2e-08M, HADH2 inh inconclusive
N=C1C(c2nc3ccccc3c(=O)[nH]2)=C(O)CN1CCO	4MU fluor inconclusive, A350 fluor inconclusive, HSD17B inh 3.2µM
CO/N=C1\CN(c2nc3c(cc2F)c(=O)c(C(=O)O)cn3C2CC2)CC1CN (stereo not given)	HSD17B inh inconclusive (no result: 4MU fluor, A350 fluor, CRE Fsk mod, HADH2 inh)
COC(=O)/C(C)=C/CC12OC(C)(C)C3CC(C=C4C(=O)c5cc6c(c(CCC(C)(C)Cl)c5OC431)OC1(C)CCC(=C(C)C)C6C1)C2=O (stereo not given)	HSD17B inh 31.6µM (no result: 4MU fluor, A350 fluor, CRE Fsk mod, HADH2 inh)
O=C(c1cnccn1)N1CCC[C@@]2(CCN(c3ccncc3)C2)C1	none
CC(=O)Nc1ccc(-c2cc(C(=O)O)c3cc4ccccc4cc3n2)cc1	4MU fluor 1.8e-07M, A350 fluor 1.9e-07M, HSD17B inh 4µM
COc1cc2c(cc1OC)-c1cc(OCc3cccnc3)nc(=O)n1CC2	4MU fluor 9.11e-07M, A350 fluor 1.21e-06M, CRE Fsk mod 3.98µM, HSD17B inh 25.1µM, HADH2 inh 3.98µM
COCCn1nnnc1C(c1ccc(OC)cc1OC)N1CCN(c2ccccc2F)CC1 (stereo not given)	none
CCCCCCCCCCCCCCCC(=O)NC[C@@H](COP(=O)([O-])OCC[N+](C)(C)C)OCC	CRE Fsk mod inconclusive
COC(=O)C(/C=C/C(C)Cc1cc(Br)cc(OCc2ccccc2)c1OC)OCc1ccccc1 (stereo not given)	none (no result: 4MU fluor, A350 fluor, CRE Fsk mod)
Cc1ccc(C)c2[nH]c(=O)c(CN(CCN3CCOCC3)Cc3nnnn3CC3CCCO3)cc12 (stereo not given)	4MU fluor inconclusive, A350 fluor inconclusive, HSD17B inh inconclusive
O=C(Nc1ccccc1)N1CC2(CCN(C(=O)c3ccncc3)CC2)C1	none
CCC(C)OC(=O)C1=C(C)NC(=O)NC1c1ccc(F)cc1 (stereo not given)	CRE Fsk mod inconclusive (no result: 4MU fluor, A350 fluor)

Compound activity (PubChem)
